Whole data set: some 140,000 sequences, median “enrichment ratio after two sorts for PhoP signalling” near 0, cut for the highest 2% near 11. The sample holds the highest values, similar sequences and a random draw of the others, so the mix is not that of the screen.

First the molecules themselves.
B1: PhoQ; a variant is named by its letters at X, in order, P23837 (parent)
chain: MKKLLRLFFPLSLRVRFLLATAAVVLVLSLAYGMVALIGYSVSFDKTTFRLLRGESNLFYTLAKWENNKLHVELPENIDKQSPTMTLIYDENGQLLWAQRDVPWLMKMIQPDWLKSNGFHEIEADVNDTSLLLSGDHSIQQQLQEVREDDDDAEMTHSVAVNVYPATSRMPKLTIVVVDTIPVELKSSYMVWSWFIYVLSANLLLVIPLLWVAAWWSLRPIEALAKEVRELEEHNRELLNPATTRELTSLVRNLNRLLKSERERYDKYRTTLTDLTHSLKTPLXXLQXXLRSLRSEKMSVSDAEPVMLEQISRISQQIGYYLHRASMRGGTLLSRELHPVAPLLDNLTSALNKVYQRKGVNISLDISPEISFVGEQNDFVEVMGNVLDNACKYCLEFVEISARQTDEHLYIVVEDDGPGIPLSKREVIFDRGQRVDTLRPGQGVGLAVAREITEQYEGKIVAGESMLGGARMEVIFGRQHSAPKDE

The variants in the experiment derive from B1. The experiment in a line: enrichment ratio after two sorts for PhoP signalling (ratio (wild type AVST 3.29)); higher = more functional. To be noted: with PhoP (E. coli).
For SQYM, the enrichment ratio was not above 0.25.

With VRMI, the enrichment ratio is not above 0.25.

QHIN: the enrichment ratio is not above 0.25.

For the variant SFID, the enrichment ratio was not above 0.25.

With DARD, the enrichment ratio is not above 0.25.

As to RDIV, the enrichment ratio was not above 0.25.

For NYWF, the enrichment ratio was not above 0.25.

On to TEWF, for which the enrichment ratio is 22.

Regarding QEWF, the enrichment ratio was not above 0.25.

As for RLCT, the enrichment ratio was not above 0.25.

With NKEG, the enrichment ratio was not above 0.25.

For AIVI, the enrichment ratio was determined as 13.

Take AQHE: the enrichment ratio was not above 0.25.

As for AQVA, the enrichment ratio was 14.1.

For AQVK, the enrichment ratio is not above 0.25.

With AQRA, the enrichment ratio is not above 0.25.

For ADVE, the enrichment ratio is not above 0.25.

For NQVI, the enrichment ratio was not above 0.25.

Consider AQVI, for which the enrichment ratio is 18.1.

For the variant AQVE, the enrichment ratio stood at 34.1.

As to WIVI, the enrichment ratio is not above 0.25.

For the variant VHVI, the enrichment ratio is not above 0.25.

Consider ICVI, for which the enrichment ratio was not above 0.25.

Regarding DEDS, the enrichment ratio is not above 0.25.

For the variant DGNR, the enrichment ratio was not above 0.25.

Turning to DLTS, the enrichment ratio is not above 0.25.

As for PPKY, the enrichment ratio is not above 0.25.

For the variant ICPL, the enrichment ratio is not above 0.25.

In the case of KKGI, the enrichment ratio is not above 0.25.

As for DIWR, the enrichment ratio is not above 0.25.

With HNLR, the enrichment ratio is not above 0.25.

For the variant AIVE, the enrichment ratio is 12.3.

Take AQWG: the enrichment ratio is not above 0.25.

Turning to KQVS, the enrichment ratio was not above 0.25.

Consider AQVS, for which the enrichment ratio turned out to be 14.

Consider NMVI, for which the enrichment ratio was not above 0.25.

For AKVE, the enrichment ratio was not above 0.25.

With AMVI, the enrichment ratio came out at 16.3.

As for EQVS, the enrichment ratio is not above 0.25.

Take AQVG: the enrichment ratio was determined as 12.

AQVC: the enrichment ratio turned out to be 9.47.

Regarding RIVE, the enrichment ratio was not above 0.25.

Take VLVI: the enrichment ratio is not above 0.25.

On to DFYH, for which the enrichment ratio was not above 0.25.

Consider PRHA, for which the enrichment ratio was not above 0.25.

As to KVWY, the enrichment ratio is not above 0.25.

As to KKYK, the enrichment ratio was not above 0.25.

For the variant ETML, the enrichment ratio was not above 0.25.

Turning to NGLV, the enrichment ratio stood at 6.65.

On to VGLV, for which the enrichment ratio turned out to be 12.3.

On to SGHK, for which the enrichment ratio was not above 0.25.

For VRLV, the enrichment ratio is not above 0.25.

Turning to VHLV, the enrichment ratio was not above 0.25.

With AGLV, the enrichment ratio was found to be 12.7.

Consider RGLV, for which the enrichment ratio was not above 0.25.

On to TGLV, for which the enrichment ratio is 12.3.

With APLV, the enrichment ratio was not above 0.25.

With CFLV, the enrichment ratio is not above 0.25.

Turning to SGLV, the enrichment ratio amounted to 17.9.

LWQD: the enrichment ratio was not above 0.25.

As for FDMF, the enrichment ratio was not above 0.25.

Take VNQQ: the enrichment ratio is not above 0.25.

Turning to YCCF, the enrichment ratio was not above 0.25.

Turning to NGGQ, the enrichment ratio was not above 0.25.

Take MMPC: the enrichment ratio is not above 0.25.

Regarding LNWD, the enrichment ratio is not above 0.25.

With VQIE, the enrichment ratio was not above 0.25.

With QIPP, the enrichment ratio was not above 0.25.

As to MGLV, the enrichment ratio stood at 15.2.

NILV: the enrichment ratio came out at 0.722.

With GGLV, the enrichment ratio is 13.7.

Take MGLA: the enrichment ratio turned out to be 2.09.

Consider GYLV, for which the enrichment ratio is not above 0.25.

With MGLW, the enrichment ratio was not above 0.25.

As to YFRP, the enrichment ratio is not above 0.25.

IDDH: the enrichment ratio was not above 0.25.

FGMI: the enrichment ratio was 11.8.

On to FGMV, for which the enrichment ratio is 16.7.

For the variant FGMW, the enrichment ratio is not above 0.25.

Turning to FGMQ, the enrichment ratio turned out to be 21.1.

Take FGGG: the enrichment ratio is not above 0.25.

Take FGGQ: the enrichment ratio is 3.04.

In the case of FGMD, the enrichment ratio is not above 0.25.

In the case of FGMS, the enrichment ratio is 0.618.

As for FGMG, the enrichment ratio was 0.824.

As to YKMH, the enrichment ratio is not above 0.25.

With HWMV, the enrichment ratio is not above 0.25.

For RAPQ, the enrichment ratio is not above 0.25.

With ATVM, the enrichment ratio came to 6.8.

On to STPC, for which the enrichment ratio is not above 0.25.

Regarding TGVV, the enrichment ratio came out at 0.277.

For the variant RGYF, the enrichment ratio is not above 0.25.

With MGVA, the enrichment ratio is not above 0.25.

On to MGWV, for which the enrichment ratio stood at 6.77.

Take MGVV: the enrichment ratio was 15.6.

As to MGYV, the enrichment ratio worked out at 13.4.

On to MGYF, for which the enrichment ratio came out at 12.2.

For TGYF, the enrichment ratio was 1.56.

Turning to MGGS, the enrichment ratio worked out at 17.9.

Turning to MGWI, the enrichment ratio worked out at 1.07.

For the variant MGVK, the enrichment ratio was not above 0.25.

With MGHV, the enrichment ratio was found to be 2.03.

As to MMRA, the enrichment ratio was not above 0.25.

As to DQCN, the enrichment ratio was not above 0.25.

For the variant MMLA, the enrichment ratio is not above 0.25.

Turning to ASGS, the enrichment ratio turned out to be 3.2.

In the case of MGCV, the enrichment ratio stood at 14.

As to MGKH, the enrichment ratio is not above 0.25.

MGDS: the enrichment ratio is not above 0.25.

For the variant MTYQ, the enrichment ratio stood at 2.5.

In the case of MGGH, the enrichment ratio was 20.1.

With MGKI, the enrichment ratio was not above 0.25.

Take MGCI: the enrichment ratio turned out to be 5.38.

Consider MGGQ, for which the enrichment ratio is 2.83.

As for MGGD, the enrichment ratio is not above 0.25.

For the variant MGYQ, the enrichment ratio was 14.

Take MGDI: the enrichment ratio was not above 0.25.

Regarding MGGA, the enrichment ratio came out at 24.1.

With SGGC, the enrichment ratio is 10.9.

With HITM, the enrichment ratio is not above 0.25.

Regarding PRMN, the enrichment ratio is not above 0.25.

As for EYFG, the enrichment ratio was not above 0.25.

On to DTNW, for which the enrichment ratio is not above 0.25.

For the variant LCAW, the enrichment ratio is not above 0.25.

With IYCG, the enrichment ratio was not above 0.25.

With GGHL, the enrichment ratio is not above 0.25.

Regarding TGHL, the enrichment ratio came out at 7.55.

Consider MGYD, for which the enrichment ratio is not above 0.25.

Consider MGHF, for which the enrichment ratio is 0.887.

On to MGYI, for which the enrichment ratio was found to be 13.6.

As to TGYS, the enrichment ratio was 1.45.

MGDR: the enrichment ratio is not above 0.25.

As for MGHL, the enrichment ratio is 19.3.

Turning to MGYK, the enrichment ratio is not above 0.25.

Consider MGWA, for which the enrichment ratio is not above 0.25.

Consider MGHI, for which the enrichment ratio amounted to 19.7.

Consider MGYS, for which the enrichment ratio is 12.2.

As for EVSV, the enrichment ratio is not above 0.25.

With VKDT, the enrichment ratio is not above 0.25.

Regarding DASS, the enrichment ratio is not above 0.25.

As for QDGG, the enrichment ratio was not above 0.25.

On to NATL, for which the enrichment ratio was not above 0.25.

Regarding NITL, the enrichment ratio was not above 0.25.

On to FSTL, for which the enrichment ratio was 4.4.

On to SPTL, for which the enrichment ratio is not above 0.25.

KATL: the enrichment ratio was not above 0.25.

In the case of GYTL, the enrichment ratio was not above 0.25.

As to TVTL, the enrichment ratio amounted to 15.2.

Regarding TYTL, the enrichment ratio was found to be 15.2.

As for TATL, the enrichment ratio is 16.3.

RYTL: the enrichment ratio is not above 0.25.

Regarding TMTL, the enrichment ratio was determined as 20.9.

With KSTL, the enrichment ratio was not above 0.25.

Source of the values: a collection of fitness landscapes (doi:10.1126/science.1257360).
